The whole screen tested about 190,000 compounds, of which about 1,300 (0.68%) were called active. This is one part of a sample in which actives are shown more often than they occur. Unmarked numbers belong to inactive results. Rule as the data show it: active = inhibition above about 50%; inactive = the rest.
Each compound was assayed against Mannose-6-phosphate isomerase (Homo sapiens) (UniProt P34949) (assay: human PMI inhibitors, high substrate, primary screen, biochemical, fluorescence intensity, high mannose 6-phosphate (AID 1220)). Details: recombinant PMI enzyme, coupled fluorescence intensity; at 20 µM; active compounds read high.
Chain of Mannose-6-phosphate isomerase (Homo sapiens) (P34949 whole entry, looked up): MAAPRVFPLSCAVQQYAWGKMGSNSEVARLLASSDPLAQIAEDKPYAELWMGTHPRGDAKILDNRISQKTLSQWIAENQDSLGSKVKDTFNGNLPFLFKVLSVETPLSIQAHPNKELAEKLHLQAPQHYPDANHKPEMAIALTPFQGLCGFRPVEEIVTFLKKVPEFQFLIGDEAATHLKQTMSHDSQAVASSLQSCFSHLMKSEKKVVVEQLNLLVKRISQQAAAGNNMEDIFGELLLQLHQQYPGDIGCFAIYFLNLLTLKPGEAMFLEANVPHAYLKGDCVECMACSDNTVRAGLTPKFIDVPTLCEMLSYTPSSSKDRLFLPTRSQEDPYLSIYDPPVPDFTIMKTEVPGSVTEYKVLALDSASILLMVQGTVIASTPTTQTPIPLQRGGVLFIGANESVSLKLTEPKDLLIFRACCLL

Row | Structure (SMILES) | inhibition
1 | Cc1cccc(NC(=O)N2CCCC2)c1 | -7.3%
2 | CCOC(=O)C1=C(C)OC(N)=C(C#N)C12C(=O)Nc1ccc(C)cc12 (stereo not given) | -2.3%
3 | CCN1CCN(c2cc(N3CCCC3)c([N+](=O)[O-])cc2F)CC1 | 25.4%
4 | O=C(Nc1ccc2c(c1)OCO2)c1cn(Cc2ccc(F)cc2)nn1 | 12.6%
5 | CCN(CCNc1ccc([N+](=O)[O-])c2cccnc12)S(=O)(=O)c1ccccc1 | 8.2%
6 | Cc1ccccc1-n1c(O)c(/C=N/N2CCOCC2)c(=O)[nH]c1=S | 55.7% (active)
7 | CCCOC(=O)c1c(N)n(Cc2cccs2)c2nc3ccccc3nc12 | -0.8%
8 | CN1C(=O)C(Cc2cccc3ccccc23)C(=O)N(C)C1=O | -9.1%
9 | CCC(=Nc1ccc(OC)cc1OC)c1c(O)[nH]c(=O)[nH]c1=O | 30.1%
10 | COCCNC(=O)c1c(N)n(CCC(C)C)c2nc3ccccc3nc12 | 34.1%
11 | O=C1NC(=O)N(Cc2ccccc2)C(=O)/C1=C/N1CCCc2ccccc21 | 6%
12 | CCc1cccc(C)c1NC(=S)N1CC2CC(C1)c1cccc(=O)n1C2 (stereo not given) | -3.9%
13 | O=C(N=Nc1c(O)[nH]c(=O)[nH]c1=O)C1COc2cc3ccccc3cc2O1 (stereo not given) | 51.7% (active)
14 | CC1CN(c2ccc([N+](=O)[O-])c3cccnc23)CC(C)N1 (stereo not given) | 63.1% (active)
15 | O=C1CCCN1c1ccc(S(=O)(=O)O)cc1 (tested in a mixture with another compound) | -11.1%
16 | COc1ccc(CN2CCCC(C(=O)c3sccc3C)C2)cc1O (stereo not given) | 1.4%
17 | O=[N+]([O-])c1ccc(N2CCNCC2)cc1N1CCCCC1 | 9.9%
18 | O=[N+]([O-])c1ccc(NCc2ccccc2)c2nonc12 | 43.9%
19 | CCOc1cc(C2C(C#N)=C(N)Oc3c2c(=O)oc2ccccc32)ccc1OC(=O)c1cccs1 (stereo not given) | 2.8%
20 | CCOP(=O)(OCC)C(O)c1ccc(OC)c(OC)c1 (stereo not given) | 2.3%

Source: PubChem BioAssay AID1220 (Sanford-Burnham Center for Chemical Genomics, 2008)
